According to PubChem BioAssay (EPA / NIEHS):
Activity calls are given as the source filed them. How the source made its calls: active means hit-call score of the fitted dose curve at least 0.9, where 1 is the maximum; inactive means score below 0.9.

Legend:
[1] = read-out: Matrix Metallopeptidase 1 (MMP1), MMP1 (gene 4312); assay: BSK_BE3C_MMP1: BioMAP Diversity Plus: BE3C Assay for Matrix Metallopeptidase 1 (MMP1) Biomarker Activity (AID 2283024); conditions: primary human bronchial epithelial cells; actives raise or lower the signal
Summary of the method: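 Dose cells, wait 24 h, run MMP1 ELISA; cells are human bronchial epithelial primaries. Both increases and decreases relative to DMSO counted.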

[2] = BSK_3C_Vis: BioMAP Diversity Plus: 3C Assay for Morphology Visualization (AID 2283025); conditions: primary human endothelial cells (HUVEC);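 further: light microscopy image of cell morphology used as background control; cells imaged 24 h after dosing; fitted both ways so gain or loss versus DMSO counts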
Summary of the method: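 Endothelial cells from human umbilical vein were treated with test chemicals for 24 h and inspected by light microscopy for changes in cell conformation.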

[3] = read-out: Pselectin, SELP (gene 6403); assay: BSK_4H_Pselectin: BioMAP Diversity Plus: 4H Assay for Pselectin Biomarker Activity (AID 2283026); conditions: primary human endothelial cells (HUVEC); actives raise or lower the signal
Summary of the method: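 Human vascular endothelium from umbilical vein; P-selectin measured by ELISA at 24 h post-dose, with cytotoxicity checked by sulforhodamine B total-protein staining in parallel cultures (0.1% SRB after 10% TCA fixation, read at 560 nm).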

[4] = BSK_4H_SRB: Viability Assessment in the BioMAP Diversity Plus: 4H Assay (AID 2283027); conditions: primary human endothelial cells (HUVEC);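 further: cells exposed to compound for 24 h before staining; curves fitted both ways versus DMSO so AC50 may be loss or gain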
Summary of the method: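 Human umbilical vein endothelial cells were dosed with chemical and, after 24 h, fixed with 10% TCA, stained with 0.1% sulforhodamine B, and read at 560 nm to give total protein as a cytotoxicity measure. Bidirectional fitting relative to DMSO control.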

[5] = BSK_BE3C_SRB: Viability Assessment in the BioMAP Diversity Plus: BE3C Assay (AID 2283028); conditions: primary human bronchial epithelial cells;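 further: measured 24 h after chemical dosing; fitted both ways so AC50 may mark signal gain or loss versus DMSO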
Summary of the method: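 Overt cytotoxicity was assessed as total protein in confluent human primary bronchial epithelial cultures 24 h after chemical addition, using 0.1% sulforhodamine B staining read at 560 nm.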

[6] = read-out: Thrombomodulin, THBD (gene 7056); assay: BSK_3C_Thrombomodulin: BioMAP Diversity Plus: 3C Assay for Thrombomodulin Biomarker Activity (AID 2283029); conditions: primary human endothelial cells (HUVEC); actives raise or lower the signal
Summary of the method: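 Thrombomodulin ELISA, human primary HUVEC, 24 h post-dose; data fitted in both directions relative to DMSO.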

[7] = read-out: Urokinase-type plasminogen activator receptor (uPAR), PLAUR (gene 5329); assay: BSK_4H_uPAR: BioMAP Diversity Plus: 4H Assay for Urokinase-type plasminogen activator receptor (uPAR) Biomarker Activity (AID 2283030); conditions: primary human endothelial cells (HUVEC); actives raise or lower the signal
Summary of the method: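 Chemicals are dosed onto human vascular endothelial primary cells (umbilical vein). After 24 h, uPAR is read by ELISA. Gain or loss of signal is fitted relative to DMSO.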

Measured: AC50

c1ccc(CCc2ccccc2)cc1
active: [1] 20 µM | [2] 8.8 µM | [3] 35.7 µM | [4] 31 µM | [5] 33.2 µM | [6] 20 µM | [7] 32.2 µM
